Results from PubChem BioAssay (Tox21).
Where “and” joins values, the source holds several entries; their conditions need not be identical. Identical values can stand only once. Inconclusive results are not listed. Calls of active or inactive are those of the source. Unless noted, the call rests on the fitted dose curve; in most records, active means well fitted curve in the direction sought with a large enough effect in the repeat runs; inconclusive means weak or mixed curves; inactive means no such curve, though single readings can be large; an effect the other way counts as inactive or inconclusive.

How the values were obtained:
[1] = qHTS assay to identify small molecule agonists of the androgen receptor (AR) signaling pathway in the presence of an antagonist - cell viability counter screen (AID 1259379); further: nearly all actives have a fitted effect of over 25% in size; further: potency means the concentration at half of the fitted maximal effect
Method in brief: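 In MDA-kb2 cells (human breast carcinoma, MMTV-luciferase), compounds at 15 concentrations plus 3.0uM nilutamide; 16 hr, 37C, 0% CO2; CellTiter-Fluor fluorescence read for viability.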

[2] = qHTS assay to identify small molecule agonists of the estrogen receptor beta (ER-beta) signaling pathway - cell viability counter screen (AID 1259380); further: nearly all actives have a fitted effect of over 30% in size; further: potency means the concentration at half of the fitted maximal effect
Method in brief: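 Viability of ER-beta-UAS-bla HEK293T cells was determined by CellTiter-Glo luminescence following 16 hr treatment with test compounds at 37C.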

[3] = biological target: Estrogen receptor (Homo sapiens) (UniProt P03372); assay: qHTS assay to identify small molecule agonists of the estrogen receptor alpha (ER-alpha) signaling pathway in the presence of an antagonist (AID 1259383; calls by dose curve; further: top concentration of the series differs between compounds; nearly all actives have a fitted effect of over 15% in size)
Estrogen receptor (Homo sapiens), sequence (P03372 whole entry, looked up): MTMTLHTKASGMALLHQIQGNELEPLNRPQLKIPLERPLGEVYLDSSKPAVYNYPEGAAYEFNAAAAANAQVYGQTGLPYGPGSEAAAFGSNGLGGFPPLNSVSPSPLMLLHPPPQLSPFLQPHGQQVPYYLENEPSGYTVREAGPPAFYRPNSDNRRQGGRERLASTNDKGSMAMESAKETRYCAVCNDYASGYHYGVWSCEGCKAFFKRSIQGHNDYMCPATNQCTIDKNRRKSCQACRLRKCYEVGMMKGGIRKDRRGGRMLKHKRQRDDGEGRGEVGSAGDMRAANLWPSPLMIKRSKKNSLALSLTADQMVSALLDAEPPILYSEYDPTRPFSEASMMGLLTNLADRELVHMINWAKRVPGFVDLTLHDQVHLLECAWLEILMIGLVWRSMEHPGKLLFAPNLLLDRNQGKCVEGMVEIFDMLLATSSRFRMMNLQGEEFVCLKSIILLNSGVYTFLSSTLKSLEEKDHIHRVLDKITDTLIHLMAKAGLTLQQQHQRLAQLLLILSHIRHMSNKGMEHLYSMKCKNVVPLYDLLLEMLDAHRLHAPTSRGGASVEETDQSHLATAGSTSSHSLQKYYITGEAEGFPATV
Method in brief: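 In VM7Luc4E2 cells, 4,000 per well, compounds at 15 concentrations were co-incubated 22hr at 37C with 10.0nM final ICI-182,780. Luminescence from the stably transfected 4×ERE-luciferase reporter was recorded 30min after ONE-Glo addition.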

[4] = qHTS assay to identify small molecule agonists or antagonists of the thyroid stimulating hormone receptor (TSHR) signaling pathway - wild type cell line counter screen (AID 1259384; calls by dose curve)
Method in brief: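 Wild-type Hek293 cells, 800/well, 18 h at 37C, then compound with Ro20-1724 for 30 min RT. cAMP by HTRF (cAMP-d2/anti-cAMP cryptate), 1 h RT, fluorescence read. 15 concentrations, triplicates.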

[5] = biological target: Thyrotropin receptor (Homo sapiens) (UniProt P16473); assay: qHTS assay to identify small molecule antagonists of the thyroid stimulating hormone receptor (TSHR) signaling pathway (AID 1259385; calls by dose curve; further: nearly all actives have a fitted effect of over 20% in size; further: potency means the concentration at half of the fitted maximal effect)
Thyrotropin receptor (Homo sapiens), sequence (P16473 whole entry, looked up): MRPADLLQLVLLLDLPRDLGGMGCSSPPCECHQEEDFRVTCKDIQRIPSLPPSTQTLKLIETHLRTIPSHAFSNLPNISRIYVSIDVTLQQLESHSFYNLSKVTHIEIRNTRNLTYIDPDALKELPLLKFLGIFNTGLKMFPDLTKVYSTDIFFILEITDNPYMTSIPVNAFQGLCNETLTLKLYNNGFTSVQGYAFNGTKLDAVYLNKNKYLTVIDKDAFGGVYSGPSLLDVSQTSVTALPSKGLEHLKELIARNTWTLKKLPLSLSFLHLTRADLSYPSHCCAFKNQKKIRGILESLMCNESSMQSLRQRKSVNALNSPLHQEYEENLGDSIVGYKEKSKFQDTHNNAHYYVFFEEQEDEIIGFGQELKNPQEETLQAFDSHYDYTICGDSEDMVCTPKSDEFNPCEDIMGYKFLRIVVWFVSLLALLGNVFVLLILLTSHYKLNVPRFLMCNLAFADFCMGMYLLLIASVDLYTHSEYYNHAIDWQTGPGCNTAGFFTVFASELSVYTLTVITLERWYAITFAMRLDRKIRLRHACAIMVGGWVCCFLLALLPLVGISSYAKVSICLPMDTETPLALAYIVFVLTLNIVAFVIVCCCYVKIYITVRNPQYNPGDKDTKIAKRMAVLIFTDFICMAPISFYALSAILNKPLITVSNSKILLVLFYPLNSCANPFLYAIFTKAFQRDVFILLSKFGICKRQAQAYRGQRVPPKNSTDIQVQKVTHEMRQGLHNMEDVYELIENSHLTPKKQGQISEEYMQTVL
Method in brief: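 TSHR-HEK293 cells (800/well) plated 18 h, then compounds with Ro20-1724 and TSH at 1.5 ng/mL final, 30 min at room temperature. cAMP quantified by HTRF (cAMP-d2/anti-cAMP-cryptate, 1 h); 15 concentrations in triplicate.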

[6] = qHTS assay to identify small molecule antagonists of the progesterone receptor (PR) signaling pathway - cell viability counter screen (AID 1346798); further: nearly all actives have a fitted effect of over 50% in size; further: potency means the concentration at half of the fitted maximal effect
Method in brief: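 Same-well multiplex: after 16 hr at 37C with compound and R5020 stimulation, HEK293T cells carrying a UAS-bla reporter received LiveBLAzer substrate (2 hr RT), then CellTiter-Glo (30 min RT) for luminescent viability.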

[7] = qHTS assay to identify small molecule antagonists of the TGF-beta/Smad signaling pathway - cell viability counter screen (AID 1346824); further: nearly all actives have a fitted effect of over 50% in size; further: potency means the concentration at half of the fitted maximal effect
Method in brief: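 SBE-bla HEK 293T cells, incubated overnight, then compound plus 0.25 ng/mL TGF-beta1 (stock added) for 5 hr at 37 C. Viability was read in the same wells by CellTiter-Glo luminescence after 30 min at room temperature.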

[8] = qHTS assay to identify small molecule agonists of the TGF-beta/Smad signaling pathway (AID 1346859; active means well fitted activation curve with a large enough effect in the signal ratio in the repeat runs, not every such curve was filed as active; the % refers to the signal ratio; further: series mostly up to about 77 µM)
Method in brief: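 Smad-responsive beta-lactamase reporter cells (HEK 293T) received compounds from DMSO stocks after overnight attachment, were incubated 5 hr, then treated 2 hr with FRET substrate before dual-emission fluorescence measurement (405 nm excitation).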

[9] = biological target: Thyrotropin-releasing hormone receptor (Homo sapiens) (UniProt P34981); assay: qHTS assay to identify small molecule antagonists of the thyrotropin-releasing hormone receptor (TRHR) signaling pathway (AID 1346877; active means well fitted inhibition curve with a large enough effect in the repeat runs, not every such curve was filed as active; further: potency means the concentration at half of the fitted maximal effect)
Thyrotropin-releasing hormone receptor (Homo sapiens), sequence (P34981 whole entry, looked up): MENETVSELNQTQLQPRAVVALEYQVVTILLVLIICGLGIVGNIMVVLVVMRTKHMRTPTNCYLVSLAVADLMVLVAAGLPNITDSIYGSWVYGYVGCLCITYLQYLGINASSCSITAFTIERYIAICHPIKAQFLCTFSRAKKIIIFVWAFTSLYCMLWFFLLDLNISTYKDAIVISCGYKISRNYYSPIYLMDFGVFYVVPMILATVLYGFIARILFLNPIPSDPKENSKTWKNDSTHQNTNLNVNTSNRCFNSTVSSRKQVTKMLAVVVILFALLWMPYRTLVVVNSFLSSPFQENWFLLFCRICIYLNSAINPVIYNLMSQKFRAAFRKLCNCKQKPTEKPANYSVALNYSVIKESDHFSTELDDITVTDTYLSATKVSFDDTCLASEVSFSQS
Method in brief: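 In this cell-based calcium flux format, HEK293 cells expressing TRHR received test compound for 5 min before the agonist TRH (1 nM final). Dye loading lasted 2 h at 37 °C.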

[10] = biological target: Thyrotropin-releasing hormone receptor (Homo sapiens) (UniProt P34981); assay: qHTS assay to identify small molecule agonists of the thyrotropin-releasing hormone receptor (TRHR) signaling pathway (AID 1346891; calls by dose curve; further: potency means the concentration at half of the fitted maximal effect; on activation: series mostly up to about 58 µM)
Method in brief: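 Agonist-mode calcium mobilisation screen: TRHR-transfected HEK293 cells cultured overnight (18 h), dye-loaded for 2 h at 37 °C, exposed to compounds, and monitored by fluorescence for 3 min.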

[11] = qHTS assay to identify small molecule agonists of the estrogen receptor alpha (ER-alpha) signaling pathway in the presence of an antagonist - cell viability counter screen (AID 1259386);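 further: cells exposed to compounds for 22 h at 37 °C before the viability read; nearly all actives have a fitted effect of over 30% in size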; further: potency means the concentration at half of the fitted maximal effect
Method in brief: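 Fluorescent CellTiter-Fluor viability signal from VM7Luc4E2 cells, with the reagent added during the final hour of a 22hr compound exposure at 37C in the presence of 10.0nM ICI-182,780.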

[12] = biological target: Progesterone receptor (Homo sapiens) (UniProt P06401); assay: qHTS assay to identify small molecule antagonists of the progesterone receptor (PR) signaling pathway (AID 1346795; active means well fitted inhibition curve with a large enough effect in the signal ratio in the repeat runs, not every such curve was filed as active; the % refers to the signal ratio)
Progesterone receptor (Homo sapiens), sequence (P06401 whole entry, looked up): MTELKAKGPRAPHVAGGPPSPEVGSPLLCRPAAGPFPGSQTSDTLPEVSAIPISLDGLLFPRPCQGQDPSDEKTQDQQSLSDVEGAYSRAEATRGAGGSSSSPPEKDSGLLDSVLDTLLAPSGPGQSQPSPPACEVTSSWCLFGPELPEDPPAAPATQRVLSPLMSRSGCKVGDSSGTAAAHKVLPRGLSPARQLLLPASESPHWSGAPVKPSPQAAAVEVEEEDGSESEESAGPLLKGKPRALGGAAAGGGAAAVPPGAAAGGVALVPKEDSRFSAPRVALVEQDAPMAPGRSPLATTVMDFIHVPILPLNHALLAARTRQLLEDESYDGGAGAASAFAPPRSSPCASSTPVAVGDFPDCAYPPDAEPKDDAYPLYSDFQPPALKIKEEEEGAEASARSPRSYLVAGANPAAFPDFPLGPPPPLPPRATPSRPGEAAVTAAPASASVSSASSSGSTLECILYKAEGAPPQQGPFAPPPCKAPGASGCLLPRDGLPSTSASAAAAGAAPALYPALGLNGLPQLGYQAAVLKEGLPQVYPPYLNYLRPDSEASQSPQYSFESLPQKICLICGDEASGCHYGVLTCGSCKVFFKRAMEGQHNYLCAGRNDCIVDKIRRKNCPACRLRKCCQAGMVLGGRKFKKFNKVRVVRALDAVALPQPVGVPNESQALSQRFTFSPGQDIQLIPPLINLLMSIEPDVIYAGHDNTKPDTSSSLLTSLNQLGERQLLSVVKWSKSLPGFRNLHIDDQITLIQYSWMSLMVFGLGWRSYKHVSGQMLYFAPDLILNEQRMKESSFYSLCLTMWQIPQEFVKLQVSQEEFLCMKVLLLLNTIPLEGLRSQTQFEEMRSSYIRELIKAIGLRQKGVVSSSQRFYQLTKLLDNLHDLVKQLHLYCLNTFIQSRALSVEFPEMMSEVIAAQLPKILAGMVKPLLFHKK
Method in brief: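 HEK293T PR-UAS-bla reporter cells in charcoal-stripped serum (2%) received compound after a 6 hr settling period, followed by R5020 agonist at 1 nM final; 16 hr incubation preceded the FRET substrate step and fluorescence measurement.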

[13] = qHTS assay to identify small molecule agonists of the progesterone receptor (PR) signaling pathway - cell viability counter screen (AID 1346799; calls by dose curve; further: nearly all actives have a fitted effect of over 45% in size; further: potency means the concentration at half of the fitted maximal effect)
Method in brief: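 Counter screen for cytotoxicity: compound-treated PR-UAS-bla HEK293T cells (16 hr, 37C, 5% CO2) were assayed with CellTiter-Glo, luminescence measured after 30 min at room temperature.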

[14] = qHTS assay to identify small molecule agonists of the TGF-beta/Smad signaling pathway - cell viability counter screen (AID 1346829); further: nearly all actives have a fitted effect of over 45% in size; further: potency means the concentration at half of the fitted maximal effect
Method in brief: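 SBE-bla HEK 293T cells plated overnight, compound exposure 5 hr at 37 C. Viability read in the same wells by CellTiter-Glo luminescence after 30 min at room temperature, following the beta-lactamase read.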

[15] = Caspase-3/7 induction in HepG2 cells by small molecules, qHTS assay (AID 1346978); further: nearly all actives have a fitted effect of over 15% in size
Method in brief: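 Wild-type HepG2 cells, 2,000/well, settled 5 hr at 37 C and 5% CO2, then compound-treated for 17 hr; caspase-3/7 activity read by luminescent Caspase-Glo 3/7 after 30 min at room temperature.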

[16] = biological target: Androgen receptor (Homo sapiens) (UniProt P10275); assay: qHTS assay to identify small molecule agonists of the androgen receptor (AR) signaling pathway in the presence of an antagonist (AID 1259381; calls by dose curve; further: nearly all actives have a fitted effect of over 15% in size; further: potency means the concentration at half of the fitted maximal effect)
Androgen receptor (Homo sapiens), sequence (P10275 whole entry, looked up): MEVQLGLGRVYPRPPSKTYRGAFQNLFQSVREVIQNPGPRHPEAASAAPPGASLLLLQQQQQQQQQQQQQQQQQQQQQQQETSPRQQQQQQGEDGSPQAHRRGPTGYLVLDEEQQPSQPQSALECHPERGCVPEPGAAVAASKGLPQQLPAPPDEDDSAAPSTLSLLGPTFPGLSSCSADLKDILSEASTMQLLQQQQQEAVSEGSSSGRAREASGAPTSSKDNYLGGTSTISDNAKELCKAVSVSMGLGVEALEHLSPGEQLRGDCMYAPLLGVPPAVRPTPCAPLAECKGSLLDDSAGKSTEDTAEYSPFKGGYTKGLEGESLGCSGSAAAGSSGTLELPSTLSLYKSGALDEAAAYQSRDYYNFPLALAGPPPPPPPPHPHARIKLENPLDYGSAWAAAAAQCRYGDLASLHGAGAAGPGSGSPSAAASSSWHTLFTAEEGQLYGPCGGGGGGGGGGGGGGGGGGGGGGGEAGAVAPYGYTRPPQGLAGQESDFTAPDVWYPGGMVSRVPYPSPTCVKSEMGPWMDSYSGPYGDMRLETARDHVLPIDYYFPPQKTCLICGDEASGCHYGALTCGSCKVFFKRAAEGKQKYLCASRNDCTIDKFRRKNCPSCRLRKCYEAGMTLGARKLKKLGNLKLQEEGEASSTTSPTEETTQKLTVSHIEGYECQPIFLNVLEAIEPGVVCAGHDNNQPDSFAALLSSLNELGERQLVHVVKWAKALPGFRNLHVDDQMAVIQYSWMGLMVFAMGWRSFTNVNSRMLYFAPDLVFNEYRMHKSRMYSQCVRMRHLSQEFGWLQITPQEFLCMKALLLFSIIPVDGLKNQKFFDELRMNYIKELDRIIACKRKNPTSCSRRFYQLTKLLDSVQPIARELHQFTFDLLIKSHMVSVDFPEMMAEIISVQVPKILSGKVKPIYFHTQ
Method in brief: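 Here, 15-concentration compound series were pin-transferred onto MDA-kb2 MMTV-luciferase cells already dosed with nilutamide (3.0uM final). After 16hr at 37C, ONE-Glo was added and luminescence read 30min later at room temperature.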

[17] = biological target: Progesterone receptor (Homo sapiens) (UniProt P06401); assay: qHTS assay to identify small molecule agonists of the progesterone receptor (PR) signaling pathway (AID 1346784; calls by dose curve; further: nearly all actives have a fitted effect of over 30% in size; further: potency means the concentration at half of the fitted maximal effect)
Method in brief: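 Agonist mode, quantitative HTS format in a HEK 293T line expressing a UAS-controlled beta-lactamase reporter; 16 hr compound exposure at 37C in 2% charcoal-stripped FBS, then LiveBLAzer B/G FRET fluorescence.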

[18] = Human pregnane X receptor (PXR) small molecule agonists, qHTS cell viability counter screen (AID 1346977); further: nearly all actives have a fitted effect of over 50% in size; further: potency means the concentration at half of the fitted maximal effect
Method in brief: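 Measures live-cell protease fluorescence (CellTiter-Fluor) in PXR-Luc HepG2 cells treated 24hr with compounds at 37C. Cells had 5hr to attach before pin transfer of DMSO solutions.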

[19] = qHTS assay to identify small molecule antagonists of the estrogen receptor beta (ER-beta) signaling pathway - cell viability counter screen (AID 1259382); further: nearly all actives have a fitted effect of over 55% in size; further: potency means the concentration at half of the fitted maximal effect
Method in brief: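 Tox21 10K library tested in qHTS format on ER-beta-bla HEK293T cells stimulated with 1nM E2; 16 hr treatment at 37C. Same-well CellTiter-Glo luminescence served as the cell viability measure.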

Measured: Potency

Oc1ccc(C2(c3ccc(O)cc3)c3ccccc3-c3ccccc32)cc1
active: [1] 34.4 µM | [2] 48.6 µM | [6] 48.6 µM
inactive: [3] | [4] | [5] | [7] | [8] | [9] | [10]

C=CC(=O)OCCCCOC(=O)C=C
active: [1] 54.5 µM
not listed: [4] | [16] | [17] | [18] | [19]
inactive: all other assays above

CCN(CC)c1c([N+](=O)[O-])cc(C(F)(F)F)c(N)c1[N+](=O)[O-]
not listed: [2] | [5] | [6] | [11] | [12] | [13] | [15] | [19]
inactive: all other assays above

C[C@@H]1CC[C@@]2(OC1)O[C@H]1[C@@H](O)[C@H]3[C@@H]4CC[C@H]5C[C@@H](O[C@@H]6O[C@H](CO)[C@H](O[C@@H]7O[C@H](CO)[C@@H](O)[C@H](O[C@@H]8OC[C@@H](O)[C@H](O)[C@H]8O)[C@H]7O[C@@H]7O[C@H](CO)[C@@H](O)[C@H](O[C@@H]8O[C@H](CO)[C@@H](O)[C@H](O)[C@H]8O)[C@H]7O)[C@H](O)[C@H]6O)[C@H](O)C[C@]5(C)[C@H]4CC[C@]3(C)[C@H]1[C@@H]2C
active: [1] 57.8 µM | [19] 10.3 µM | [5] 4.59 µM | [11] 72.8 µM | [6] 16.3 µM | [13] 14.5 µM | [7] 23.2 µM | [14] 20.7 µM | [9] 0.804 µM | [10] 0.655 µM | [18] 10.3 µM
inactive: [16] | [3] | [15]

[Cd+2].[Cl-].[Cl-]
inactive: [1] | [14] | [15]
active: [2] 69.1 µM and 68.6 µM | [19] 34.7 µM and 54.5 µM | [11] 61.6 µM and 54.5 µM | [6] 4.36 µM and 2.73 µM | [13] 13.8 µM and 6.11 µM | [18] 794 nM and 344 nM

CC(C)Oc1cccc(NC(=O)c2ccccc2C(F)(F)F)c1
active: [2] 17.2 µM | [17] 1.22 µM
inactive: [1] | [3] | [11] | [14] | [9] | [10] | [18] | [15]

CC(=[OH+])/C=C(/C)[O-].CC(=[OH+])/C=C(\C)[O-].CC(=[OH+])/C=C(\C)[O-].[Al]
not listed: [4] | [5] | [6] | [9] | [10] | [12] | [16] | [19]
inactive: all other assays above

CC(C)CBr
active: [16] 0.386 µM
not listed: [2] | [6] | [15]
inactive: all other assays above
